This test can be described thus: qHTS profiling of the MIPE4 collection as inhibitors of Plasmodium falciparum (3D7) proliferation (AID 743344).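 Note: scaled between DMSO vehicle wells and 0.29 µM artemisinin as full inhibition.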 The following applies: P. falciparum 3D7 in erythrocytes, SYBR Green DNA fluorescence, 72 h; at 28.5 µM unless noted. The source says:
Plasmodium falciparum is a virulent malarial parasite that kills 1-2 million people worldwide each year. Transmitted by mosquitoes, the sporozoite form of the parasite enters the blood stream to infect hepatocytes, where they become merozoites that infect red blood cells (erythrocytes). Within erythrocytes, merozoites begin a […] cycle of growth and division, after which the parasite is released to infect new red blood cells. Gametocytes, which form within erythrocytes as well, circulate in the bloodstream and are ingested by the mosquito, thereby completing the life cycle. To profile malarial isolates for differential chemical responses and to identify inhibitors of malarial growth, an assay that measures P. falciparum growth and replication within erythrocytes was employed. This assay uses a DNA binding fluorescent dye (SYBR Green) to detect parasite DNA following cell lysis. Because mature erythrocytes lack DNA, only Plasmodium-derived DNA is detected.
The SYBR Green viability assay was adapted from a method described previously (Plouffe et al., 2008). For screening 3 ul culture medium was dispensed into 1536 well black clear bottom plates (Aurora Biotechnologies) using a Multidrop Combi (Thermo Fisher Scientific Inc.), 23 nL compounds in DMSO were added by a pin tool (Kalypsys), and 5 ul of erythrocytes infected with P. falciparum (0.3% parasitemia, 2.5% hematocrit final concentration) were added. The plates were incubated at 37 C in a humidified incubator in 5% CO2 for 72 h, and 2 ul lysis buffer (20 mM Tris HCl, 10 mM EDTA, 0.16% saponin, 1.6% triton X, 10X SYBR Green I supplied as 10,000X […] by Invitrogen) was added to each well. The plates were mixed for 25 sec with gentle shaking and incubated overnight at room temperature in the dark. The following morning, fluorescence intensity at 485(14) nm excitation and 535(25) nm emission wavelengths was measured on an EnVision (Perkin Elmer) plate reader. Plate reads were normalized relative to the control inhibitor (0.29 uM artemisinin) and vehicle (DMSO) wells present on each plate and then corrected by an algorithm using vehicle-only control plates at the beginning and end of the compound plate stack.
Molecule `CN(CC=CC#CC(C)(C)C)Cc1cccc2ccccc12` registered a parasite growth, % of DMSO control of 15%.
For `O=C1C(c2c(O)[nH]c3ccccc23)=Nc2ccccc21`, the parasite growth, % of DMSO control was 90.1%.
Then `CC(C)CN(C[C@@H](O)[C@H](Cc1ccccc1)NC(=O)O[C@H]1CO[C@H]2OCC[C@H]21)S(=O)(=O)c1ccc(N)cc1`, with 42.7%; and `CC(C)c1c(C(=O)Nc2ccccc2)c(-c2ccccc2)c(-c2ccc(F)cc2)n1CC[C@H](O)C[C@@H](O)CC(=O)O`, with 7.03%.
For `CNC1CCC(N(Cc2cccc(-c3ccncc3)c2)C(=O)c2sc3ccccc3c2Cl)CC1` (stereo not given), the parasite growth, % of DMSO control was 4.86%.
Then `O=C(O)C1=CC(O)C(O)[C@H](O)C1` (stereo not given in full), with 92.4%; and `O=C(NCCCCN1CCOCC1)c1cc2ccccc2o1`, with 89%; and `CC(=O)OCC(=O)[C@@]12OC(C)(C)O[C@H]1C[C@H]1[C@@H]3C[C@H](F)C4=CC(=O)C=C[C@]4(C)[C@@]3(F)[C@@H](O)C[C@@]12C`, with 51.9%.
Then `Cc1cc(CS(=O)(=O)c2ccccc2)cc(OCc2ccc(CN3CCC[C@H]3CO)cc2)c1`, with 33.1%; and `Cc1ccc(S(=O)(=O)Nc2nc3ccccc3nc2Nc2ccc3nsnc3c2)cc1`, with 25.4% [at 9.64 µM]; and `Fc1ccc(CNc2ncnc3ccc(F)cc23)cc1`, with 300%.
`C[C@]12CCC3=C4CCC(=O)C=C4CC[C@@H]3[C@H]1CC[C@@]2(O)CC#N` showed a parasite growth, % of DMSO control of 92.8%.
In turn, `O=C1C(CCC(O)c2ccc(F)cc2)C(c2ccc(O)cc2)N1c1ccc(F)cc1` (stereo not given) showed a parasite growth, % of DMSO control of 33.5%.
Turning to `O=C(c1ccc(C(=O)N2CCC(N3CCCC3)CC2)c(Nc2ccccc2)c1)N1CCC(N2CCCC2)CC1`, the parasite growth, % of DMSO control stood at 80.6%.
Regarding `C=CC[N+]1([C@H]2C[C@H]3[C@@H]4CC[C@H]5C[C@H](O)[C@@H](N6CCOCC6)C[C@]5(C)[C@@H]4CC[C@]3(C)[C@H]2OC(C)=O)CCCC1`, the parasite growth, % of DMSO control is 31.1%.
In the case of `C=CCc1cccc(C=NNC(=O)CN2CCN(Cc3ccccc3)CC2)c1O` it was 38.6%; in that of `O=C(CCCN1CCN(c2ccc(F)cc2)CC1)NC1c2ccccc2CSc2ccccc21` (stereo not given), 76%; in that of `COc1ccnc(CS(=O)c2nc3ccc(OC(F)F)cc3[nH]2)c1OC` (stereo not given), 58.5%.
Molecule `CC1(COc2ccc3c(c2)ncn3-c2ccc3cccc(N4CCC(N)CC4)c3n2)COC1` gave a parasite growth, % of DMSO control of 5.45%.
As to `COc1cc2ncn(-c3cc(OCc4ccccc4S(C)(=O)=O)c(C#N)s3)c2cc1OC`, the parasite growth, % of DMSO control is 76.2%.
On to `CC(C)C[C@@H](N)[C@H](O)C(=O)N[C@H](C(=O)N[C@H](C(=O)N[C@@H](CC(=O)O)C(=O)O)C(C)C)C(C)C`, for which the parasite growth, % of DMSO control is 102%.
Then `CNC(=O)c1ccc2c(C(=Nc3cccc(CN(C)C)c3)c3ccccc3)c(O)[nH]c2c1`, with 19.9%.
Then `O=C(Nc1cccc(C(F)(F)F)c1)Nc1cc(S(=O)(=O)NC2CC2)ccc1-c1ccsc1`, with 52.8%; and `C[C@@]1(c2cc(-c3cncnc3)c(F)cc2F)CCSC(N)=N1`, with 28.5%; and `Nc1ncnc2c1ncn2[C@@H]1O[C@H](CO)[C@@H](O)[C@@H]1O`, with 6.49%.
Consider `CCOC(=O)c1c(CSc2ccccc2)n(C)c2cc(Br)c(O)c(CN(C)C)c12`, for which the parasite growth, % of DMSO control was determined as 8.99%.
On to `O=S(=O)(O)c1ccc2cc(N=Nc3cc(S(=O)(=O)O)c4cccnc4c3O)ccc2c1`, for which the parasite growth, % of DMSO control was 84.5%.
`CCCCCCOC(=O)N=C(N)c1ccc(NCc2nc3cc(C(=O)N(CCC(=O)OCC)c4ccccn4)ccc3n2C)cc1` showed a parasite growth, % of DMSO control of 9.57%.
In the case of `CCC(C)SSc1ncc[nH]1` (stereo not given) it was 86.2%; in that of `Fc1ccc(C(c2ccc(F)cc2)N2CCN(CC=Cc3ccccc3)CC2)cc1`, 6.36%; in that of `CN1N=C(N)c2cn([C@@H]3O[C@H](COP(=O)(O)O)[C@@H](O)[C@@H]3O)c3ncnc1c23`, 82.4%.
Molecule `C[C@@H]1CCO[C@H]2Cn3cc(C(=O)NCc4ccc(F)cc4F)c(=O)c(O)c3C(=O)N12` returned a parasite growth, % of DMSO control of 55%.
As for `C[C@H](c1ccc(F)cc1CCCC(=O)O)N(c1cc(F)ccc1F)S(=O)(=O)c1ccc(Cl)cc1`, the parasite growth, % of DMSO control was found to be 48.3%.
With `Cc1ccc(NC(=O)c2cccc(N(C)C)c2)cc1NC(=O)c1ccc(O)cc1`, the parasite growth, % of DMSO control was found to be 35.6%.
`CC(C)(C)c1nc(-c2cccc(NS(=O)(=O)c3c(F)cccc3F)c2F)c(-c2ccnc(N)n2)s1` displayed a parasite growth, % of DMSO control of 18.2%.
`COc1cc2nc(-c3cc(F)ccc3O)nc(N[C@@H]3CNC[C@@H]3C(C)(C)O)c2cc1OC` showed a parasite growth, % of DMSO control of 6.37%.
In the case of `CC(C)N(CCCNC(=O)Nc1ccc(C(C)(C)C)cc1)C[C@H]1O[C@@H](n2cc(Br)c3c(N)ncnc32)[C@H](O)[C@H]1O` it was 5.02%.
`Cc1cccc(-c2[nH]c(C(C)(C)C)nc2-c2ccc3c(c2)OCO3)n1`: the parasite growth, % of DMSO control is 9.08%.
With `O=C(Nc1ncc(SCCN2CCCC2)s1)[C@]1(c2ccc(S(=O)(=O)C3CC3)cc2)C[C@@H]1C1CCCCC1`, the parasite growth, % of DMSO control turned out to be 6.74%.
Molecule `COc1c(C)c2c(c(O)c1CC=C(C)CCC(=O)O)C(=O)OC2` gave a parasite growth, % of DMSO control of 15.7%.

(Values after PubChem BioAssay (NCATS).)
